# Data as given in ChEMBL document CHEMBL1961873, “Compounds: GSK PKIS; Assays: Nanosyn kinase panel” (2012).
# Experiments:
# [1] = target: Dual specificity protein kinase CLK3 (Homo sapiens) (UniProt P49761); settings: at 1 µM;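 note: each value is the mean inhibition of CLK3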
# [2] = target: Dual specificity tyrosine-phosphorylation-regulated kinase 1A (Homo sapiens) (UniProt Q13627); settings: at 0.1 µM
# [3] = target: Dual specificity tyrosine-phosphorylation-regulated kinase 1A (Homo sapiens) (UniProt Q13627); settings: at 1 µM
# [4] = target: Dual specificity tyrosine-phosphorylation-regulated kinase 1B (Homo sapiens) (UniProt Q9Y463); settings: at 0.1 µM
# Chain of Dual specificity tyrosine-phosphorylation-regulated kinase 1B (Homo sapiens) (Q9Y463 whole entry, looked up): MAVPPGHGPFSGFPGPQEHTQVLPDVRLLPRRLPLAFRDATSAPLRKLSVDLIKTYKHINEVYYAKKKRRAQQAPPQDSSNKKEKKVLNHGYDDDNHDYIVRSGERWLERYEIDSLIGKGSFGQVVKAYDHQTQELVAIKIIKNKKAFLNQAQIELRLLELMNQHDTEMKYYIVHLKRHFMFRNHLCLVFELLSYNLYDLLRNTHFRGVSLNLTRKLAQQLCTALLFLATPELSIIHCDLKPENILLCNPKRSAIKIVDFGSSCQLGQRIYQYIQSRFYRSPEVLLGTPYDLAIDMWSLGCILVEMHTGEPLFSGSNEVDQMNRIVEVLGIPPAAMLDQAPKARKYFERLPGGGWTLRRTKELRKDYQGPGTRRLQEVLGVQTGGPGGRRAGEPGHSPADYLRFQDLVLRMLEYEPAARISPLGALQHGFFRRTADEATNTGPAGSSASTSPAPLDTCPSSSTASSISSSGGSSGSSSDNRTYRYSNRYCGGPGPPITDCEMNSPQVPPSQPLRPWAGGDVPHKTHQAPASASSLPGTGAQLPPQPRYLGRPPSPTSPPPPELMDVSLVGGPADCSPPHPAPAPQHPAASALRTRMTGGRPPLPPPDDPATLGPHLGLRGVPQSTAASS
# [5] = target: Dual specificity tyrosine-phosphorylation-regulated kinase 1B (Homo sapiens) (UniProt Q9Y463); settings: at 1 µM
# [6] = target: T1, Dual specificity tyrosine-phosphorylation-regulated kinase 2 (Homo sapiens) (UniProt Q92630); settings: at 0.1 µM
# T1 sequence (whole entry): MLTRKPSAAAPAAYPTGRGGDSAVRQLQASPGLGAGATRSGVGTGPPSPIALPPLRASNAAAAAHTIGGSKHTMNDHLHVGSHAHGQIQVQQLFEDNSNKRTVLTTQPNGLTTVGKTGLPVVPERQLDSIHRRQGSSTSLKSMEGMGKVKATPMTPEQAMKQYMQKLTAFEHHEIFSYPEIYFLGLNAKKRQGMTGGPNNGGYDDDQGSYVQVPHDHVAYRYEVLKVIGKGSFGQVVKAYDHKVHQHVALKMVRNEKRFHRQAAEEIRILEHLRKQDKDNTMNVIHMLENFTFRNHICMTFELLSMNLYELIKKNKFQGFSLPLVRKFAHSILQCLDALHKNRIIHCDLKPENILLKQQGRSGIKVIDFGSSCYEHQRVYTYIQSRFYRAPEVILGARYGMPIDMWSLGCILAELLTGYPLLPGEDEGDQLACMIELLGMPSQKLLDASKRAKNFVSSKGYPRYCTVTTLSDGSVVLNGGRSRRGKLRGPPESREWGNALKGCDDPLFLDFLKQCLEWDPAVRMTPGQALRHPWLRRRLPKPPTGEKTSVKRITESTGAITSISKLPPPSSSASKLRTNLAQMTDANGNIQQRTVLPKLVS
# [7] = target: T1, Dual specificity tyrosine-phosphorylation-regulated kinase 2 (Homo sapiens); settings: at 1 µM
# [8] = target: Glycogen synthase kinase-3 alpha (Homo sapiens) (UniProt P49840); settings: at 0.1 µM
# Chain of Glycogen synthase kinase-3 alpha (Homo sapiens) (P49840 2-483 limits assumed): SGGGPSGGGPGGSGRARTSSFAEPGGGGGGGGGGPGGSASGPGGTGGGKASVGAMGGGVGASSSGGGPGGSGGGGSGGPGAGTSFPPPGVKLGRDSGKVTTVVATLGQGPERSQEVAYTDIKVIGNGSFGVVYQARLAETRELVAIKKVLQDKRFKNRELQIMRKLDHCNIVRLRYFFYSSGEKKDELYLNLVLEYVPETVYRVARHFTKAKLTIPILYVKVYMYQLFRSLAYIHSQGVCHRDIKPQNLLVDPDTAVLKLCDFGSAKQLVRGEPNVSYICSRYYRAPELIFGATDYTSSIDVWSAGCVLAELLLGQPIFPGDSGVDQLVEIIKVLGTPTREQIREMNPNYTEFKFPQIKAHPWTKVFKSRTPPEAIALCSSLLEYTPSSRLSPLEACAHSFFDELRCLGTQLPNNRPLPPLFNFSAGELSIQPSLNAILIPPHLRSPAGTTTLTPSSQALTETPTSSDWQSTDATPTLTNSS
# [9] = target: Glycogen synthase kinase-3 alpha (Homo sapiens) (UniProt P49840); settings: at 1 µM
# [10] = target: Glycogen synthase kinase-3 beta (Homo sapiens) (UniProt P49841); settings: at 0.1 µM
# Chain of Glycogen synthase kinase-3 beta (Homo sapiens) (P49841 whole entry, looked up): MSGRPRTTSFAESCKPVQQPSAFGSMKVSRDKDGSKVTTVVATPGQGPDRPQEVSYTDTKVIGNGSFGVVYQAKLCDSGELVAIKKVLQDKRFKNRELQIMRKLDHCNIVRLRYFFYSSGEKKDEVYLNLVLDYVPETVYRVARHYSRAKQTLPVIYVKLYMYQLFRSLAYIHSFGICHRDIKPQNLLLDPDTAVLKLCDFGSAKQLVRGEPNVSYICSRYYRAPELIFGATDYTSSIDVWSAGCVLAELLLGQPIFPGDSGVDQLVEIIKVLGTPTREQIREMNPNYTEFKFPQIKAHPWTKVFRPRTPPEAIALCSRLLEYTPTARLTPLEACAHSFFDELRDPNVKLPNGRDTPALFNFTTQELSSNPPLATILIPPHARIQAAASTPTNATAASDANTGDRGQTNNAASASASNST
# [11] = target: Glycogen synthase kinase-3 beta (Homo sapiens) (UniProt P49841); settings: at 1 µM
# [12] = target: Homeodomain-interacting protein kinase 1 (Homo sapiens) (UniProt Q86Z02); settings: at 0.1 µM
# Chain of Homeodomain-interacting protein kinase 1 (Homo sapiens) (Q86Z02 whole entry, looked up): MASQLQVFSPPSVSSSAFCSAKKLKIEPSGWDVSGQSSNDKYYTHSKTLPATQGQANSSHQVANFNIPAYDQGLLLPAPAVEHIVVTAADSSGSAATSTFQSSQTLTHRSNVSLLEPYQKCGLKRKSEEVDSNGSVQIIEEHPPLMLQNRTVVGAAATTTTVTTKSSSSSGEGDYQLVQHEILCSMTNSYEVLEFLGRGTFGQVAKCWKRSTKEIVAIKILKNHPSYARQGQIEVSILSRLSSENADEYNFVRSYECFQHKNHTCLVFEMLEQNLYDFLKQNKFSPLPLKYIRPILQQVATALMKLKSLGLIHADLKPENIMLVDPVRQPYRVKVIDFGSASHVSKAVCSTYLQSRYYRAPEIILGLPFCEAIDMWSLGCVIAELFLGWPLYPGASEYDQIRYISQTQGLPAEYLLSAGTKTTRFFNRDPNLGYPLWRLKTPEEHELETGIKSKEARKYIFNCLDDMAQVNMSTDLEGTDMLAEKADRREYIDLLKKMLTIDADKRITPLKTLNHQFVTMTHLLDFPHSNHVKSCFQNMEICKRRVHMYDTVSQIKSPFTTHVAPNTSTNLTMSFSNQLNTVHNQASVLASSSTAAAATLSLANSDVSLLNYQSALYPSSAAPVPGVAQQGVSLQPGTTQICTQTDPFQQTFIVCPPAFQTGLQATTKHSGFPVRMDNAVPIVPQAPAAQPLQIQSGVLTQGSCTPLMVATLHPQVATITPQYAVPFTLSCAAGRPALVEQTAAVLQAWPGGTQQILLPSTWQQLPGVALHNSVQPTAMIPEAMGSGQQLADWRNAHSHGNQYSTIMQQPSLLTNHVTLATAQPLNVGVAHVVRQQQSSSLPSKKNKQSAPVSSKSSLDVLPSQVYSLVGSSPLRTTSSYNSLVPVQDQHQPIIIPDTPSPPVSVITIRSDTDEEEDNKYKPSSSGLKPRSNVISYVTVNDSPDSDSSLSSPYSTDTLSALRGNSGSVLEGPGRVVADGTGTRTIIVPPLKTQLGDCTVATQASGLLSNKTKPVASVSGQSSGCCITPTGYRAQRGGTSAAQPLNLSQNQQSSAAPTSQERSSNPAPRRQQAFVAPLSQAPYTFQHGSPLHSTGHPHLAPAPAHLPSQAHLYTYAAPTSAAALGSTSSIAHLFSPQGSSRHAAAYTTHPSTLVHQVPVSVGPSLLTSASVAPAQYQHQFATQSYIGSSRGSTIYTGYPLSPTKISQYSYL
# [13] = target: Homeodomain-interacting protein kinase 1 (Homo sapiens) (UniProt Q86Z02); settings: at 1 µM
# [14] = target: T2, Homeodomain-interacting protein kinase 4 (Homo sapiens) (UniProt Q8NE63); settings: at 0.1 µM
# T2 sequence (whole entry): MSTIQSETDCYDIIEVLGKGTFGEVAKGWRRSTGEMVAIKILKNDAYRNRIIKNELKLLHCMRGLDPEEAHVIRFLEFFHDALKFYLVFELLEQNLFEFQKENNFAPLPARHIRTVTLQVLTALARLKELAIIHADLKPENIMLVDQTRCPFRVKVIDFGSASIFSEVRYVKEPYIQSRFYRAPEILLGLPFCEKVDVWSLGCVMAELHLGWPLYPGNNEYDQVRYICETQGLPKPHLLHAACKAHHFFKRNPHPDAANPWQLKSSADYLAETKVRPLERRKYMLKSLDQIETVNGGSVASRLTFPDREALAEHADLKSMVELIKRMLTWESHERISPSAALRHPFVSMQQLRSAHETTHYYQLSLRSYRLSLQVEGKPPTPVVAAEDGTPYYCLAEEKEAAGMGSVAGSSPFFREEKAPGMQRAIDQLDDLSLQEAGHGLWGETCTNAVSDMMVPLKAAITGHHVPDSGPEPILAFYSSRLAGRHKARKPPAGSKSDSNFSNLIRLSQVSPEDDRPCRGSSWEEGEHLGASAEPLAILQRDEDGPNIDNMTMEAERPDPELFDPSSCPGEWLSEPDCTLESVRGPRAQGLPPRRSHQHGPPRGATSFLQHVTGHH
# [15] = target: T2, Homeodomain-interacting protein kinase 4 (Homo sapiens); settings: at 1 µM
# [16] = target: Mitogen-activated protein kinase 9 (Homo sapiens) (UniProt P45984); settings: at 0.1 µM
# Chain of Mitogen-activated protein kinase 9 (Homo sapiens) (P45984 whole entry, looked up): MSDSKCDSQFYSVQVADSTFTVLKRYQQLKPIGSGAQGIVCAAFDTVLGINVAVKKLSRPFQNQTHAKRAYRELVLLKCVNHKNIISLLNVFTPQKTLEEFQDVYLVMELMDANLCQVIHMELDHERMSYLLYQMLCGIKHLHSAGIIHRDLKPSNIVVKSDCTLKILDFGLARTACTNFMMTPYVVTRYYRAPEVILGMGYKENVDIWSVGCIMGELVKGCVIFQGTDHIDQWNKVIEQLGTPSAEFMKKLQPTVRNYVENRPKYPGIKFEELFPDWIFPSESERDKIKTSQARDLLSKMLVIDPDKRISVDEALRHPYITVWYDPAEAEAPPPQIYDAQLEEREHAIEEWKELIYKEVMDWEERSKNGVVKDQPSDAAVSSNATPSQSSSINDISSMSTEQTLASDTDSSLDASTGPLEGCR
# [17] = target: Mitogen-activated protein kinase 9 (Homo sapiens) (UniProt P45984); settings: at 1 µM
# [18] = target: Mitogen-activated protein kinase 1 (Homo sapiens) (UniProt P28482); settings: at 0.1 µM
# Chain of Mitogen-activated protein kinase 1 (Homo sapiens) (P28482 whole entry): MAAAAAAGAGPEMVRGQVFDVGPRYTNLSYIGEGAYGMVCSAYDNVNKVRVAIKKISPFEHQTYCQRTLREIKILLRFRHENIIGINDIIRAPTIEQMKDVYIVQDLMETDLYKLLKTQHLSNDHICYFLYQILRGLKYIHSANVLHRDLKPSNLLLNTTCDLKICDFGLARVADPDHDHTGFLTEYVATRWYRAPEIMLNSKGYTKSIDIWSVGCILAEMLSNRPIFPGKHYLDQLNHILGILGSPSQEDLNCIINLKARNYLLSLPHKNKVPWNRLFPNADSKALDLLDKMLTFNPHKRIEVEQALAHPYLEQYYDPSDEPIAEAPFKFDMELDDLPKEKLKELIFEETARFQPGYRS
# [19] = target: Mitogen-activated protein kinase 1 (Homo sapiens) (UniProt P28482); settings: at 1 µM
# [20] = target: Mitogen-activated protein kinase 3 (Homo sapiens) (UniProt P27361); settings: at 0.1 µM;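 note: each value is a mean inhibition figure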
# Chain of Mitogen-activated protein kinase 3 (Homo sapiens) (P27361 whole entry): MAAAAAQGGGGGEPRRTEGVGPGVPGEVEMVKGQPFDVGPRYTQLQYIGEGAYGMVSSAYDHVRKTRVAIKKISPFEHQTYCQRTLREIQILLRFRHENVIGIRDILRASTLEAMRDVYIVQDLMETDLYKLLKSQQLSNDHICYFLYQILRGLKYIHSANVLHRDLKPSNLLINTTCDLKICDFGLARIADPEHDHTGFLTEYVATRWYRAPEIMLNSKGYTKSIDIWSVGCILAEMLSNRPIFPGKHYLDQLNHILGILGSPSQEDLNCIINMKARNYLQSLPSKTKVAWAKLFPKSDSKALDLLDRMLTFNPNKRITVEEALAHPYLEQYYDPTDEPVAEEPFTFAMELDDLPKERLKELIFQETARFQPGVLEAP
# Chain of Dual specificity protein kinase CLK3 (Homo sapiens) (P49761 whole entry, looked up): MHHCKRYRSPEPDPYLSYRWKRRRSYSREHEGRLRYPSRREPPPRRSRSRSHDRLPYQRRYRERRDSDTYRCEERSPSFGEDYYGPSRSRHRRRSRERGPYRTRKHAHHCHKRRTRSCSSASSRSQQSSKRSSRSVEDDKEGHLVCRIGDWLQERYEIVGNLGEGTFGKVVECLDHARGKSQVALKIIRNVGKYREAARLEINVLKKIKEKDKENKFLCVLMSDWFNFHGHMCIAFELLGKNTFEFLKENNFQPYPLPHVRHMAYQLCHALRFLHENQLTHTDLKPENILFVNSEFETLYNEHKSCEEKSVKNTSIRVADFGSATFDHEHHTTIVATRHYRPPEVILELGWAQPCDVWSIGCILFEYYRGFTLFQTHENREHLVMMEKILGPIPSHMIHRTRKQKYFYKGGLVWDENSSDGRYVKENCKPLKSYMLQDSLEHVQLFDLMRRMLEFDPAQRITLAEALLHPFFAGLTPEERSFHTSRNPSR
SMILES,inhibition [1] [%],inhibition [2] [%],inhibition [3] [%],inhibition [4] [%],inhibition [5] [%],inhibition [6] [%],inhibition [7] [%],inhibition [8] [%],inhibition [9] [%],inhibition [10] [%],inhibition [11] [%],inhibition [12] [%],inhibition [13] [%],inhibition [14] [%],inhibition [15] [%],inhibition [16] [%],inhibition [17] [%],inhibition [18] [%],inhibition [19] [%],inhibition [20] [%]
Cc1nnc(-c2ccc(C)c(-c3ccc(C(=O)Nc4cccc(C#N)c4)cc3)c2)o1,1.62,0.92,3.59,0.45,1.21,1.13,1.2,2.41,4.82,2.45,3.29,-1.32,-2.46,0.46,0.28,4,2.96,0.61,2.56,3.17
CCn1c(-c2nonc2N)nc2c(C#CC(C)(C)O)nc(CN3CCCC3)cc21,0.53,1.08,2.47,0.74,2.39,-1.68,0.64,5.1,21.6,4.97,18.9,-1.35,2.58,-1.44,0.75,0.67,-2.07,-1.09,0.12,0.51
CNC(=O)c1cncc(/C=C/c2c(Cl)cccc2Cl)c1,-3.4,-1.12,-1.12,-1.13,3.55,3.17,6.98,-0.55,3.81,-1.21,1.92,-2.63,4.11,1.25,7.87,4.08,10.1,5,4.6,5.34
CS(=O)(=O)CCN(CC#N)Cc1ccc(-c2ccc3ncnc(Nc4ccc(OCc5cccc(F)c5)c(Cl)c4)c3c2)o1,-4.13,-2.78,-0.17,-4.49,-3.08,0.54,0.76,-1.48,0.08,-2.26,-0.38,-6.53,-4.34,0.31,2.79,-0.56,2.18,3.93,1.9,1.67
CN1CCC(C(=O)Nc2n[nH]c3nnc(-c4ccccc4)cc23)CC1,2.52,7.11,33.9,7.12,31.9,4.83,9.37,79.5,85.7,–,–,3.96,9.2,0.93,4.44,4.37,5.52,7.18,5.71,5.71
CCN1CCC(CC(=O)Nc2n[nH]c3nc(-c4cccs4)c(Br)cc23)CC1,4.44,4.33,20.6,4.83,22.3,-0.64,14,46.6,78.3,26.6,68.7,3.88,6.48,2.06,8.88,-5.62,-3.11,-4.72,-6.9,-1.1
COc1ccc(-c2ccncc2)cc1C(N)=O,0.61,3.91,6.95,-1.51,2.44,3.8,9.87,3,4.53,2.89,4.32,-2.78,3.84,0.07,4.19,4.22,5.45,5.23,6.46,3.61
CCn1c(-c2nonc2N)nc2ccncc21,0.52,0.1,2.88,-0.02,0.71,1.94,2.17,0.52,7.82,0.08,5.32,-3.19,0.47,-0.89,-0.65,3.39,2.53,13.4,1.62,2.94
O=C(Nc1n[nH]c2nc(-c3ccco3)c(Br)cc12)C1CC1,2.72,1.71,4.33,0.48,3.25,3.03,4.31,36.9,80.6,–,–,-1.07,3.67,0.54,2.1,2.66,3.7,-0.07,5.13,5.33
Nc1nc(-c2ccccn2)c(-c2ccc3ncccc3n2)s1,4.76,7.05,18.3,3.14,8.56,2.04,4.58,3.86,12.8,3.76,8.29,4.06,10.3,3.92,10.1,2.16,2.28,1.86,2.54,1.83
COc1cc2c(cc1Nc1nc(N3CCc4ccccc43)c3cc[nH]c3n1)N(C(=O)CN(C)C)CC2,2.24,0.78,3.98,0.64,2.3,2.22,2.02,0.35,1.16,0.15,0.72,-1.15,2.7,1.42,2.99,1.11,1.82,0.85,2.12,2.89
NS(=O)(=O)c1cccc(-c2ccc3c(NC(=O)C4CC4)n[nH]c3c2)c1,1.36,2.96,3.42,2.16,3.65,-1.18,-0.6,1.01,3.15,–,–,-0.23,0.61,0.1,1.04,-7.07,-5.26,-2.53,-5.17,0.73
COc1ccc(COc2ccc(Cc3cnc(N)nc3N)cc2OC)cc1,-0.53,1.44,0.52,4,2.57,-0.01,0.42,1.37,0.34,0.96,–,-1.6,0.13,2.52,4.49,0.2,0.51,-1.03,-0.13,0.6
Fc1cccc(COc2ccc(Nc3ncnc4sc(-c5cccs5)cc34)cc2Cl)c1,-0.15,1.88,6.51,1.39,2.06,-1.01,1.17,1.69,6.14,1.97,5.88,-5.41,2.04,0.33,1.31,0.62,1.01,2.17,1.6,1.1
